The source of these data is PubChem BioAssay AID686978 (National Center for Advancing Translational Sciences (NCATS), 2013).

The structures appear in SMILES notation. Screen size: about 420,000 compounds; about 64,000 (15%) were called active. Not shown: some 27% with an inconclusive outcome. Calls follow the shape of the dose curve; as a rule, active = well fitted inhibition curve with a large enough effect; inconclusive = small, poorly fitted or top-dose-only effect; inactive = flat fitted curve, though single readings scatter. These entries were drawn from the full list.
% is scaled to controls: 0 for no effect and ±100 for the full control effect; potency is read from the fitted curve at half-maximal effect.

A short description of the assay: qHTS for Inhibitors of human tyrosyl-DNA phosphodiesterase 1 (TDP1): qHTS in cells in absence of CPT. Also: nearly all actives have a fitted effect of over 55% in size. The conditions noted are these: DT40 Tdp1-/- hTDP1 cells, no CPT, ATP luminescence, 48 h; activity change, negative = growth inhibition: at 46.2 µM (top of the series). Put shortly: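 No-CPT arm: Tdp1-/-;hTDP1 DT40 cells (400/well) plus compounds, incubated ≥48 hr at 37 °C. Readout CellTiter-Glo luminescence.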
A general note: qHTS replaces the single test concentration by a dilution series.
For the molecule `COc1cccc(/C=C/C(=O)OCC(=O)N2CCN(c3ccccc3)CC2)c1`, the “activity change, negative = growth inhibition” value was -8.54% (inactive). For the molecule `O=C(N/N=C/c1ccccn1)C12CC3CC(CC(C3)C1)C2`, the “activity change, negative = growth inhibition” value was -2.56% (inactive). The same measure, in the same setting: then `CCNC(=O)N1CCN(S(=O)(=O)c2ccc3c(c2)OCCCO3)CC1`, with -11.4% (inactive); and `Nc1c(Cl)cc(-c2csc(N3CCCC3c3nc4cc(Cl)c(Cl)cc4n3CCOCCO)n2)cc1Cl` (configuration not stated), with -7.82% (inactive). For `O=c1c2c3c(sc2n(CCN2CCCC2)c(=O)n1Cc1ccccc1)CCCCC3`, the Potency was 11.6 µM (active).

Take `Cc1c(Br)c([N+](=O)[O-])nn1CC(=O)N1CCN(Cc2ccccc2)CC1`: the “activity change, negative = growth inhibition” value is 2.31% (inactive).

In the case of `O=[N+]([O-])c1ccccc1NCc1ccccc1Cl`, the “activity change, negative = growth inhibition” value is -17% (inactive). Same read-out and setting: then `O=S(=O)(NCCSc1ccccn1)c1ccc(Cl)cc1`, with -8.5% (inactive); and `COc1ccc(CNC(=O)COC(=O)C(CCSC)N2C(=O)c3ccccc3C2=O)cc1` (configuration not stated), with -24.9% (inactive); and `CCOC(=O)c1cnc2sccn2c1=O`, with 1.28% (inactive). Same read-out and setting: then `O=C(COC(=O)C1(c2ccc(F)cc2)CCCC1)N1CCNC1=O`, with -6.05% (inactive). Take `O=C(Cn1c(-c2cscn2)nc2ccccc21)Nc1ccc(Cl)cc1`: the Potency was 20.6 µM (active). As for `O=C(COC(=O)c1cccc(Cl)c1)NC(=O)NCc1ccccc1`, the “activity change, negative = growth inhibition” value was 5.96% (inactive). On the same count and under the same terms, for `O=C(CNC(=O)c1cccs1)N/N=C/c1cccc(Br)c1` the value was -4.86% (inactive). As for `CCOCCCn1c(SCC(=O)Nc2ccc(CC)cc2)nc2ccccc2c1=O`, the Potency is 13 µM (active). On to `COc1ccc(C2CC(=O)Nc3c2c(=O)nc2c(C)cccn32)cc1OC` (configuration not stated), for which the “activity change, negative = growth inhibition” value was -13% (inactive).

On to `Cn1c(=O)n(C)c(=O)n(CC(=O)N2CCCCC2)c1=O`, for which the “activity change, negative = growth inhibition” value is -9.66% (inactive). Still for that read-out and setting: then `Cc1ccc(C2CC2C(=O)NN)cc1` (configuration not stated), with -0.402% (inactive). As for `Cc1cc(C)c(C#N)c(SCC(=O)Nc2ccccc2)n1`, the “activity change, negative = growth inhibition” value is -16.2% (inactive).

Regarding `O=c1c(-c2ccc(F)cc2)nc2cnc(N3CCOCC3)nc2n1-c1ccccc1`, the “activity change, negative = growth inhibition” value was 0.857% (inactive). Regarding `Cc1ccc(N(NC(=O)C(C)(C)O)C(=O)c2ccccc2)cc1C`, the “activity change, negative = growth inhibition” value is -27% (inactive). On to `Cc1cc2ccccc2n1CCNC(=O)c1ccc(F)cc1`, for which the Potency is 18.4 µM (active).

As for `CC1CCCN(C(=O)c2cc(-c3ccco3)nc3ccccc23)C1` (configuration not stated), the “activity change, negative = growth inhibition” value is -13.8% (inactive). On the same count and under the same terms, then `Cc1cccc(-n2nc3c(c2NC(=O)c2cc4ccccc4o2)CS(=O)(=O)C3)c1`, with 6.63% (inactive). Still for that read-out and setting: for `C=CCn1c(COc2ccc(F)cc2)nnc1SCC(=O)Nc1cccc(S(N)(=O)=O)c1` the value was 8.91% (inactive). In the case of `CC(C)c1ccc(NC(=O)CCN2C(=O)c3ccc([N+](=O)[O-])cc3C2=O)cc1`, the “activity change, negative = growth inhibition” value is -9.27% (inactive). For `C[C@@H]1CC2=C(C(=O)OC(C)(C)O2)[C@@H](C2CC2)O1`, the “activity change, negative = growth inhibition” value is -9.87% (inactive). Turning to `Cc1ccc(S(=O)(=O)N2CCC(C(=O)N[C@@H](C)C(=O)NCc3ccco3)CC2)cc1`, the “activity change, negative = growth inhibition” value is -26.1% (inactive). As to `COC(=O)c1c(-c2cccs2)csc1NC(=O)CSc1ncnc2sc(C)c(C)c12`, the Potency is 20.6 µM (active). For the molecule `CCC(C(=O)OC)n1cnc2c(oc3ccccc32)c1=O` (configuration not stated), the “activity change, negative = growth inhibition” value is 8.29% (inactive). The same measure, in the same setting: then `COC(=O)c1ccc(NC(=O)CSc2nnc(C3CC3)n2C)cc1`, with -18.5% (inactive). Same read-out and setting: for `Cc1ccc(NC(=O)C(c2ccccc2)N2CCN(C(=O)c3ccco3)CC2)cc1` (configuration not stated) the value was 12.8% (inactive); for `Cn1nc(C(F)(F)F)c2cc(NC(=O)OCC(C)(C)C)sc21`, -12.7% (inactive); for `CCOc1cc(C=NNC(=O)CCCC(=O)NN=Cc2ccc(O)c(OCC)c2)ccc1O`, -3.64% (inactive). In the case of `CC1CCC(NC(=O)CNC(=O)c2ccc3ccccc3c2)CC1` (configuration not stated), the “activity change, negative = growth inhibition” value is -29.2% (inactive). As to `CCCS(=O)(=O)Nc1ccc(-c2cn3c(n2)SCC3)cc1`, the “activity change, negative = growth inhibition” value is -17.9% (inactive). Still for that read-out and setting: then `CC(C)CCN1CCN=C1N(C)C`, with -7.35% (inactive).

As for `COC(=O)c1ccc(Cn2c(SCC(=O)N(C)c3ccccc3)nc3ccccc32)cc1`, the Potency is 23.1 µM (active).

In the case of `COc1ccccc1NC(=O)C1=C(C)Nc2nc(SCC(=O)c3ccc(C)cc3)nn2C1c1ccccc1C` (configuration not stated), the “activity change, negative = growth inhibition” value was -25.5% (inactive). On the same count and under the same terms, for `CC(=O)c1cccc(NC(=S)N2CCN(S(C)(=O)=O)CC2)c1` the value was 2.42% (inactive).

With `CC(=O)Nc1ccc(C(=O)Nc2nc(-c3cc(C)n(Cc4ccccc4)c3C)cs2)cc1`, the Potency is 14.6 µM (active). Take `CN(C)CCNC(=O)Nc1cccc(Cl)c1Cl`: the “activity change, negative = growth inhibition” value was -9.59% (inactive).

As to `CCOC(=O)c1c(C)[nH]c(CCC(=O)NCCCN2CCN(c3cc(C)ccc3C)CC2)c1C`, the Potency is 4.61 µM (active). `CN(C)c1nccc(NCc2ccccc2)c1C#N`: the “activity change, negative = growth inhibition” value was -11.5% (inactive). Still for that read-out and setting: then `COc1cc(C)nc(N2CCCC(C(=O)NCC(C)C)C2)n1` (configuration not stated), with -8.52% (inactive); and `Cc1nc(COc2cc3oc(=O)cc(C)c3cc2Cl)cs1`, with -27.1% (inactive). Regarding `CCCC1NC(=O)NC(C)=C1C(=O)OCC` (configuration not stated), the “activity change, negative = growth inhibition” value was -0.636% (inactive). The same measure, in the same setting: for `CCOc1cc(/C=C(\C#N)C(=O)Nc2ccccc2C)ccc1OCc1cc(=O)n2nc(CC)sc2n1` the value was -11.1% (inactive).

Turning to `COc1cc2c(cc1OC)C(/C=C/c1ccco1)=NCC2`, the Potency was 13 µM (active). For the molecule `O=S(=O)(Nc1cccc(-c2ccc(N3CCOCC3)nn2)c1)c1ccc(Cl)c(Cl)c1`, the “activity change, negative = growth inhibition” value is -20.1% (inactive). The same measure, in the same setting: then `CCC(=O)Nc1nnc(S(=O)(=O)N2CCCc3ccccc32)s1`, with -17.1% (inactive). In the case of `c1ccc2[nH]c(NCCN3CCOCC3)nc2c1`, the “activity change, negative = growth inhibition” value was 14.2% (inactive).
